High-throughput results as filed in PubChem.
Pf apPOL block: Pf-apPOL DNA polymerase inhibition; Recombinant Pf-apPOL, molecular beacon fluorescence, 1.5 h; inhibition, % at 10 µM; actives 0.25% (n = 210,000); AID 1794808
mHTT CaM bind: inhibitors of human mutant huntingtin-calmodulin interaction. AlphaScreen His-mHTT/GST-CaM binding, luminescence. P42858. inhibition, % at 15 µM. actives 3.6% (n = 190,000)
Target sequence (P42858 whole entry, looked up, change not shown): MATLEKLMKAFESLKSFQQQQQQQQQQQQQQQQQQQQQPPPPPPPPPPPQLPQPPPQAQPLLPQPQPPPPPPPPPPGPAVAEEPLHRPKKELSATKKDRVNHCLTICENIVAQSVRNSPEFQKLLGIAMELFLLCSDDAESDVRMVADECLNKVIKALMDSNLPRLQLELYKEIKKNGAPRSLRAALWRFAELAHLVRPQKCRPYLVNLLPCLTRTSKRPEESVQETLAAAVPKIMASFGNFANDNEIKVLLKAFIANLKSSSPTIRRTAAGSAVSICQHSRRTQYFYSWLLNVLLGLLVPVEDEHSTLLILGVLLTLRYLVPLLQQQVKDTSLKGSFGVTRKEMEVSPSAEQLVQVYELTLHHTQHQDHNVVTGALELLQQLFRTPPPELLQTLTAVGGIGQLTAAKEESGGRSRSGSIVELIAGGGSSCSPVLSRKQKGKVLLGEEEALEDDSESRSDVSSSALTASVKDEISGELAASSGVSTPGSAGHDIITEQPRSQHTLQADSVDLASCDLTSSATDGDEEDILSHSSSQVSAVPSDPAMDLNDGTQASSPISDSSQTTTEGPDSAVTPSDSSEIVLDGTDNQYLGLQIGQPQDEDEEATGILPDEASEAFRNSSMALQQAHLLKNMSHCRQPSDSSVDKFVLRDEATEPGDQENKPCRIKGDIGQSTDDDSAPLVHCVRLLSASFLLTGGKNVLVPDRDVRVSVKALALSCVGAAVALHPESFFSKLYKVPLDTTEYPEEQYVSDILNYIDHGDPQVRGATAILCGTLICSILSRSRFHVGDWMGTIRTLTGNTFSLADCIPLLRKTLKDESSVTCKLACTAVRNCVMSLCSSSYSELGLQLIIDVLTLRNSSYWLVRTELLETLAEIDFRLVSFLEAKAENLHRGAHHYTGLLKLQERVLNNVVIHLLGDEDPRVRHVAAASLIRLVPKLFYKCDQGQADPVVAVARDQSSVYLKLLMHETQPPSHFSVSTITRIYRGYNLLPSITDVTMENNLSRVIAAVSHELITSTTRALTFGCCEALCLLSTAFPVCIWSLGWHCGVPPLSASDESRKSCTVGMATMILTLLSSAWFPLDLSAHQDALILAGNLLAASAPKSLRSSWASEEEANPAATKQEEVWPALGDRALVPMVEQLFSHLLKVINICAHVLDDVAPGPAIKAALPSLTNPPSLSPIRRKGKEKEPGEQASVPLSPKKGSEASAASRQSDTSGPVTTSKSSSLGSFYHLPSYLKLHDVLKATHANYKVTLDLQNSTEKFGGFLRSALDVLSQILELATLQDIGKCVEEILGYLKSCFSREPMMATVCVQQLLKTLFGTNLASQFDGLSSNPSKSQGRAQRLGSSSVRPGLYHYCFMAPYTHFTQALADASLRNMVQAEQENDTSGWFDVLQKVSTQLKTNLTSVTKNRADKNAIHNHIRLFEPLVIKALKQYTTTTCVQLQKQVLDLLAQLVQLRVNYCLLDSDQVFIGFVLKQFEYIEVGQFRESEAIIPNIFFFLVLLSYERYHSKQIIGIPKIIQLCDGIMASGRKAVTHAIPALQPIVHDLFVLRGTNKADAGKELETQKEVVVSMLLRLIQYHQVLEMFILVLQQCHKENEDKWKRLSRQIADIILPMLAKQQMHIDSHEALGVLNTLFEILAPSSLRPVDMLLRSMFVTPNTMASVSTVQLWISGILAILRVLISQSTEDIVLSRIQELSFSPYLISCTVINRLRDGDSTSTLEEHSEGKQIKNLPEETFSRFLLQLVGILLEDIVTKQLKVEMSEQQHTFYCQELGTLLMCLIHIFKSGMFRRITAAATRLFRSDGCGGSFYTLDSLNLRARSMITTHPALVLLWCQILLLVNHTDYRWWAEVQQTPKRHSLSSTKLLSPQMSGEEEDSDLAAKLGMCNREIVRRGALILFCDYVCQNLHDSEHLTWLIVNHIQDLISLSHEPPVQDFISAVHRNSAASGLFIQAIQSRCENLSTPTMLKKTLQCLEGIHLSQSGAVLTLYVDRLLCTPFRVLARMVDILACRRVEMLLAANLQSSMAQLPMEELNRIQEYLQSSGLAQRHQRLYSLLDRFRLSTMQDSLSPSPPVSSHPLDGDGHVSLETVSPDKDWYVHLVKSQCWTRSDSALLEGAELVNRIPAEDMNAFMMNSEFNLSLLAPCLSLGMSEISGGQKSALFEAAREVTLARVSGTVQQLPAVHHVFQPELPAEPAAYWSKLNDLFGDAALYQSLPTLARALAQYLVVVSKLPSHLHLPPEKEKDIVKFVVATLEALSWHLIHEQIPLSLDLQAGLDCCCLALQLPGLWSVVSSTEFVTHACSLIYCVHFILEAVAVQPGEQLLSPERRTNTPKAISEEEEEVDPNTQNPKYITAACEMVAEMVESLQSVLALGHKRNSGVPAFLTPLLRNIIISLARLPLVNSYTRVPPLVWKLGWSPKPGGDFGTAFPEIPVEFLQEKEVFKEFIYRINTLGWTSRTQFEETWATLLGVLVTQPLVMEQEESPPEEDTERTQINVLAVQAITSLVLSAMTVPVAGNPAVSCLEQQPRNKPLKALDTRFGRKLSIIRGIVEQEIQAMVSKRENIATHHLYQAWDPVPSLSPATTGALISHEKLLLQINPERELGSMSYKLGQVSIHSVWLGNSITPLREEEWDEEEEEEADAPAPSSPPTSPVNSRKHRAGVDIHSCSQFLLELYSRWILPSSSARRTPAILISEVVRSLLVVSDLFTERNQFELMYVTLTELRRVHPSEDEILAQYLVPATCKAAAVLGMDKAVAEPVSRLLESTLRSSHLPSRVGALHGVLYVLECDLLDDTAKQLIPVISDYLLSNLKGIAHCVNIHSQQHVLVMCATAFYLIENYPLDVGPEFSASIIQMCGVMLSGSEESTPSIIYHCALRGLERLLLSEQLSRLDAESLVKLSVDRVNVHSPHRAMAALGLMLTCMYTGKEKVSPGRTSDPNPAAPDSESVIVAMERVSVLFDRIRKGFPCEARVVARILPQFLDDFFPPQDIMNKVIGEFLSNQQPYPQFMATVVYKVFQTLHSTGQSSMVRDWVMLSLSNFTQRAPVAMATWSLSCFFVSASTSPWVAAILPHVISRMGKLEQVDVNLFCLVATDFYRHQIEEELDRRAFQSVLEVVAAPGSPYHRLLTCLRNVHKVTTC
A number is an active result; - = inactive; . = no result shown; ! = a repeat was not active. Shown are actives, neighbours in structure and some others; about 3.5% of the full set was active somewhere. Rule as the data show it: active = inhibition above about 50%; inactive = the rest.

SMILES	Pf apPOL block	mHTT CaM bind
O=C(c1ccc(-c2ccsc2)nc1)N1CCN(C2CCCCC2)CC1	-	-
C=CCc1ccccc1OCC(O)CN1CCN(c2ccc(OC)cc2)CC1 (stereo not given)	-	54!
Cc1ccc(NC2=C(N3CCCCC3)C(=O)c3ccccc3C2=O)cc1	-	68.3
Cc1cc(OCC(=O)Nc2cccc3nsnc23)ccc1Cl	-	-
O=C(c1ccccc1)N1CCN(c2ccc(F)cc2[N+](=O)[O-])CC1	-	-
CC(C)c1cc(C2CCCN2Cc2ccc(O)cc2)on1 (stereo not given)	-	-
Cc1sc(-c2ccn[nH]2)cc1NC(=O)c1cccc(N(C)C)c1	-	87
Cc1ccc(N2C(=O)S/C(=C\c3ccc(O)cc3)C2=O)cc1	-	-
CC1CC[N+](C)(CC(O)COc2ccc(C34CC5CC(CC(C5)C3)C4)cc2)CC1 (stereo not given)	-	-
O=C1c2ccccc2-c2ncnc3c(Br)cc(Br)c1c23	-	-
N#CC1=C(N)SC(N)=C(C#N)C1c1ccccc1	-	-
COc1ccc(NC(=O)c2cccc(N3CCNC(c4ccccc4)C3)n2)c(OC)c1 (stereo not given)	-	70
Cc1ccccc1C1CC(c2ccc(Br)cc2)Nc2nc(N)nn21 (stereo not given)	-	71
Cc1ncc(CO)c2cc(C(=O)Nc3ccccc3)c(=Nc3ccc(Oc4ccccc4)cc3)oc12	-	-
O=C1CC(c2ccc3c(c2)OCO3)CC2=C1C(c1ccc(C(F)(F)F)cc1)Nc1ccccc1N2 (stereo not given)	-	62.0
COc1ccc(CNC(=O)c2cn3c(n2)CN(CC(C)C)CC3)cc1	-	-
O[C@H]1CN(CC2CCCCC2)[C@@H](c2ccccc2)C[C@@H]1n1cc(C2CC2)nn1	-	70
CN(CCNC(=O)CN1C(=O)/C(=C/c2ccccc2F)Sc2ccccc21)Cc1ccccc1	-	92
COc1cc(F)cc(-c2c(-c3ccccc3OC)sc3ccccc23)c1	-	-
O=C(Cn1cc(-c2ccc(F)cc2)oc1=O)NCCc1ccccn1	-	-
Cc1ccccc1C1CC(c2ccc(F)cc2)Nc2nnnn21 (stereo not given)	-	-
CC(=O)N=c1sccn1CC(=O)c1ccc(Br)cc1	-	-
COc1ccc(Br)cc1C1NC(C(=O)O)CS1 (stereo not given)	-	-
CC(C)C[C@@H](COCc1cccc(C(F)(F)F)c1)N1CCN(C(=O)c2ccc(C(F)(F)F)cc2)CCC1=O	-	89
Cc1cccc(-n2ccnc2SCC(=O)Nc2cccc(C(F)(F)F)c2)c1C	-	-
SMILES	Pf apPOL block	mHTT CaM bind
Cc1nc(Nc2ccc(F)cn2)sc1C(=O)N1CCN(c2ccccc2)CC1	-	68
CCc1cc(C(=O)Nc2ccc(C)cc2C)nc2ccnn12	-	-
CC(C)CC(=O)N1CCc2cn(C)c3cccc(c23)C1	-	-
COc1ccc(NCc2ccccn2)cc1	-	.
CC1(C)Cc2c(sc3nc(SCC(=O)O)n(-c4ccccc4)c(=O)c23)CO1	-	-
Cc1ccnc(N2CCCC(C(=O)N3CCN(c4cccc(C(F)(F)F)c4)CC3)C2)n1 (stereo not given)	-	78
COCCCNC(=O)Cc1csc(SCc2ccc(Br)cc2)n1	-	-
O=C(CSCc1ccccc1)NCc1n[nH]c(=O)c2ccccc12	-	-
O=C1C(c2ccc(F)cc2)N(C2CCCC2)C(=O)CN1C1CCCC1 (stereo not given)	-	-
O=C1C(=O)N(Cc2ccccc2)c2ccc(Br)cc21	-	-
Cc1cc(C)c(S(=O)(=O)Nc2ncccc2C)c(C)c1	100	-
CCCCNC(=O)CN1C(=O)/C(=C/c2ccccc2C)Sc2ccccc21	-	-
CC(=O)c1ccc(-c2ccc([C@H]3[C@@H]4C=CCC[C@@]4(C)C(=O)N3Cc3ccccc3)c(F)c2)cc1	-	-
O=C(NCCCN1CCCC1)C1CCCN(c2ncc(-c3ccccc3)cn2)C1 (stereo not given)	-	-
Cc1ccc(N(C)S(=O)(=O)c2ccc3[nH]cc(C(=O)N4CCCCCC4)c(=O)c3c2)cc1C	-	58
CC1CCN(C(=O)C2CCN(c3cncnc3N(C)C)CC2)CC1	-	-
O=C(Oc1ccccc1N1CCOCC1)c1cccs1	-	.
O=C(c1ccc(Cl)cc1)N1N=C(c2ccc([N+](=O)[O-])cc2)CC1(O)C(F)(F)F (stereo not given)	-	51
Cc1cc(NC(=O)CCS(=O)(=O)c2ccc(Br)s2)ccc1Br	-	-
Cc1ccc(C2CC(c3ccccc3Cl)Nc3nc(N)nn32)cc1 (stereo not given)	-	67
COc1ccc(-c2nccc(C3CCCN(C(=O)c4cccs4)C3)n2)cc1 (stereo not given)	-	-
CCc1ccc(C2C(C#N)=C(N)N(c3ccccc3F)C3=C2C(=O)CCC3)s1 (stereo not given)	-	-
Cc1cc(NC(=O)C2CC2)n(-c2nc3ccccc3n2C)n1	-	-
Brc1ccc(Nc2nc(-c3cccnc3)nc3ccccc23)cc1	-	-
S=C(Nc1ccc2[nH]ccc2c1)NC1CCCC1	-	.
SMILES	Pf apPOL block	mHTT CaM bind
Cc1ccc(S(=O)(=O)N2CC=C(c3cn(C)c4ncccc34)CC2)cc1Cl	-	65
COc1ccccc1NC(=O)c1ccccc1[N+](=O)[O-]	-	-
CNC(=O)c1ccccc1N(Cc1ccccc1)S(=O)(=O)c1ccccc1	-	-
COc1ccc(NS(C)(=O)=O)cc1	-	-
Cn1nc(C(=O)NCc2ccccc2)c2c1CCN(C(=O)CC1CCCC1)C2	-	70.6
CCn1c(N2CCC(C(=O)Nc3cccc(OC)c3)CC2)cc(=O)n(C)c1=O	-	-
COc1cc(OC)c(OC)cc1CNc1sc2c(c1C(=O)Nc1ccccc1OC)CCC2	-	53.0
CC1=CC(=NC(=NS(=O)(=O)c2ccc(C)cc2)c2ccccc2)C(C)=CC1=O	-	59
O=[N+]([O-])c1ccc2[nH]c3c(c2c1)CCCC3NC1CCN(CCc2ccccc2)CC1 (stereo not given)	-	100.3
Cc1ccc(NC(=O)N2CCC3(CC2)Nc2ccccc2-n2cccc23)cc1	-	-
O=C(c1cccs1)N1CCCC(c2ccnc(-c3ccccc3)n2)C1 (stereo not given)	-	95
CC(=O)c1cccc(NS(=O)(=O)c2ccc3[nH]c4c(c3c2)CCCC4)c1	-	84
NC1=C(Nc2ccccc2)C(=O)c2ccccc2C1=O	-	93
O=C(CN(Cc1ccccc1Cl)S(=O)(=O)c1ccc(Cl)cc1)NCc1cccnc1	-	-
O=C(Nc1ccccc1Cl)N1CC2CC(NS(=O)(=O)c3cccs3)C1C2 (stereo not given)	-	-
COCCN=C1Nc2ccccc2NC12CCCN(C(=O)c1ccccc1C)C2 (stereo not given)	-	-
COc1ccc(O)c(C(=O)CC(=O)c2ccccc2)c1	-	50
Cc1ccc2nc(-c3ccc(N=Cc4ccc5c(c4)OCO5)cc3O)oc2c1	-	60.0
Cc1ccnc(N2CCC(C(=O)N3CCN(c4cccc(C)c4C)CC3)CC2)n1	-	-
CC1=CC(c2ccc(Cl)cc2)n2nc(NC(=O)c3ccco3)nc2N1 (stereo not given)	-	-
